This is an account of results in publication PMC4053984, “DNA binding specificities of the long zinc-finger recombination protein PRDM9”.

Sequence of PRDM9Cst (Mus musculus (CAST/EiJ)) (chain, as listed by the source): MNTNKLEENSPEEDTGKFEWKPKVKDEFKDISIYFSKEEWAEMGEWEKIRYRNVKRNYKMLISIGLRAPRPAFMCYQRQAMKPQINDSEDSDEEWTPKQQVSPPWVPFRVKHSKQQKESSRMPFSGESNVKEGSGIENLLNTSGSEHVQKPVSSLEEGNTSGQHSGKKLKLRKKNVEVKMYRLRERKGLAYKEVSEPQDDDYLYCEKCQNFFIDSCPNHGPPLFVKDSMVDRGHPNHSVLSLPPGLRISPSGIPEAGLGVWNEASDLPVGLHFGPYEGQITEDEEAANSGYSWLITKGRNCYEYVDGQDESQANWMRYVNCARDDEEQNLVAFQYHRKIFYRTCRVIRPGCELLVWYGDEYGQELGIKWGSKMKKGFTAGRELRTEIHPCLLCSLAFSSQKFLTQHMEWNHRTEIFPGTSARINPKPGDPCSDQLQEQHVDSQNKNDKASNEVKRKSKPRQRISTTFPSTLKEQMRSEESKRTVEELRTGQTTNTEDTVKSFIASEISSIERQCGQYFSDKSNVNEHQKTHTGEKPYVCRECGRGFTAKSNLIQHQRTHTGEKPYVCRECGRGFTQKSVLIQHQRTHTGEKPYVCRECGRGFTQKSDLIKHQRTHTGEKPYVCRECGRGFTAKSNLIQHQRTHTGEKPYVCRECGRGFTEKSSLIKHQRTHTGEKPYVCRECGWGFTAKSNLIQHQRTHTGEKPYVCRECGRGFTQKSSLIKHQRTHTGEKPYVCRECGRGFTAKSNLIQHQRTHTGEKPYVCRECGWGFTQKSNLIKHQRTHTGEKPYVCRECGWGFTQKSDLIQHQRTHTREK

This assay concerns the target PRDM9Cst (Mus musculus (CAST/EiJ)). Kind of assay: competition EMSA; competition against biotin-labeled 75-bp Hlx1 B6 oligo; 10 mM Tris pH 7.5, 50 mM KCl, 1 mM DTT, 50 ng/ul poly(dI/dC), 0.05% NP-40, crude E. coli extract 3 ul in 20 ul; 1 h with unlabeled competitor, then 4 h with biotin-labeled 75-bp Hlx1; temperature not stated; high values mean tight binding. The following applies: tags: N-terminal His tag (pBAD/HisB); dsDNA, one strand shown. Background: Mobility shift assays separate free from complexed probe on a gel.
For the sequence ATAGTGTGCAGACTTGGACCCTGCCCTTTATTT, the binding signal was 0.05 Bmut (0 = wild type, -1 = scrambled).

Turning to ATAGTGTGGAGACTTGGACCCTGCCCTTTCTTT, the binding signal was 0.1 Bmut (0 = wild type, -1 = scrambled).

For the sequence ATAGTCTGCAGACTTGGACCCTGCCCTTTCTTT, the binding signal was 0.1 Bmut (0 = wild type, -1 = scrambled).

Turning to ATAGTGTGCAGACTTGGACCCTGCCCTTTCTGT, the binding signal was 0.09 Bmut (0 = wild type, -1 = scrambled).

On to TTAGTGTGCAGACTTGGACCCTGCCCTTTCTTT, for which the binding signal is 0 Bmut (0 = wild type, -1 = scrambled).

In the case of ATAGTGTGCAGACTTGGACCCTGCCCTCTCTTT, the binding signal was -0.1 Bmut (0 = wild type, -1 = scrambled).

With CTAGTGTGCAGACTTGGACCCTGCCCTTTCTTT, the binding signal was -0.1 Bmut (0 = wild type, -1 = scrambled).

With ATAGTGTGCAGACTTGGACCCTGCCGTTTCTTT, the binding signal is 0.04 Bmut (0 = wild type, -1 = scrambled).

In the case of ATAGTGTGCAGACTTCGACCCTGCCCTTTCTTT, the binding signal is -0.2 Bmut (0 = wild type, -1 = scrambled).

For the sequence ATAGTGTGCAGACTTGGACCCTGGCCTTTCTTT, the binding signal was 0.03 Bmut (0 = wild type, -1 = scrambled).

Regarding ATAGCGTGCAGACTTGGACCCTGCCCTTTCTTT, the binding signal is -0.5 Bmut (0 = wild type, -1 = scrambled).

Turning to ATAGTGTGCAGACTTGGACGCTGCCCTTTCTTT, the binding signal was -0.1 Bmut (0 = wild type, -1 = scrambled).

Consider ATAGTGTGCAGACTTGCACCCTGCCCTTTCTTT, for which the binding signal is -0.2 Bmut (0 = wild type, -1 = scrambled).

Regarding ATAGTGTGCAGACTTGGACCCTGCCCTTCCTTT, the binding signal is -0.1 Bmut (0 = wild type, -1 = scrambled).

For ATAGTGTGCAGACTTGGACCCTGCGCTTTCTTT, the binding signal is -0.4 Bmut (0 = wild type, -1 = scrambled).

As for ATCGTGTGCAGACTTGGACCCTGCCCTTTCTTT, the binding signal was -0.1 Bmut (0 = wild type, -1 = scrambled).

Regarding ATAGTGTGCAGACTTGGACCCTGCCCTTTCATT, the binding signal was 0.08 Bmut (0 = wild type, -1 = scrambled).

Take ATAGTGAGCAGACTTGGACCCTGCCCTTTCTTT: the binding signal is -0.3 Bmut (0 = wild type, -1 = scrambled).

Regarding ATAGTGTGCAGACTTGGACCCTGCACTTTCTTT, the binding signal is -0.1 Bmut (0 = wild type, -1 = scrambled).

For the sequence ATAGTGTGCAGACTTAGACCCTGCCCTTTCTTT, the binding signal is -0.1 Bmut (0 = wild type, -1 = scrambled).

In the case of ATAGTGTGCTGACTTGGACCCTGCCCTTTCTTT, the binding signal is -0.4 Bmut (0 = wild type, -1 = scrambled).

Regarding ATAGTGTGCAGACTTGGATCCTGCCCTTTCTTT, the binding signal was -0.3 Bmut (0 = wild type, -1 = scrambled).

As to ATAGTGTGCAGACTTGGACCTTGCCCTTTCTTT, the binding signal is 0.06 Bmut (0 = wild type, -1 = scrambled).

ATAGTGTGCAGACTTGAACCCTGCCCTTTCTTT: the binding signal is 0.2 Bmut (0 = wild type, -1 = scrambled).

Take ATATTGTGCAGACTTGGACCCTGCCCTTTCTTT: the binding signal was 0.3 Bmut (0 = wild type, -1 = scrambled).

As to ATAGTGTGCAGACTTGGACCCTGACCTTTCTTT, the binding signal is -0.3 Bmut (0 = wild type, -1 = scrambled).

Consider ATAGTGTGCAGACTTGGACCCTGCCCTATCTTT, for which the binding signal was 0.13 Bmut (0 = wild type, -1 = scrambled).

For ATAGTGTGCAGACTTGGACCCTGCCCTTTGTTT, the binding signal is -0 Bmut (0 = wild type, -1 = scrambled).

ATAGTGTGCAGACTTGGACCCTGCCCATTCTTT: the binding signal was 0.09 Bmut (0 = wild type, -1 = scrambled).

Consider ATAGTGTGCAGACTTGGACCATGCCCTTTCTTT, for which the binding signal was 0.07 Bmut (0 = wild type, -1 = scrambled).
